TRHR agonist = TRH receptor (human) agonism | 0.18% of 360,000 active | activation, % at 2 µM | P34981 | TRHR cells, calcium flux fluo-8, FDSS agonist mode | AID 493084; also: 0% is about no effect
Target sequence (P34981 whole entry, looked up): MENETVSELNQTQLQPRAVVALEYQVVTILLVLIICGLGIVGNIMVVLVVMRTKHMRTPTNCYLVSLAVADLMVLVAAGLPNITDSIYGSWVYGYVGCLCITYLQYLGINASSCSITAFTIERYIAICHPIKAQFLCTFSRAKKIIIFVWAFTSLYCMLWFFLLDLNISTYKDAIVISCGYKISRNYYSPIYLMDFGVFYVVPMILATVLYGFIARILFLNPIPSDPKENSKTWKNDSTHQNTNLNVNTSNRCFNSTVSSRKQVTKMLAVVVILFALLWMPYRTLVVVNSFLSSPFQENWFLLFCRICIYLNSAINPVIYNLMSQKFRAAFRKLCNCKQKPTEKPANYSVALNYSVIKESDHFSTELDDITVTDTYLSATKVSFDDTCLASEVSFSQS
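TRHR-expressing cells, plated overnight in medium with 10% serum, were loaded with fluo-8 calcium dye at room temperature. After a 10 s baseline, library compound was pin-added and calcium release was recorded kinetically (ex 480/em 530) as agonist response.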
D1 agonist = human D1 receptor agonism; P21728; HEK293 T-REx D1 cells, calcium flux, agonist mode; activation, % at 2 µM; 1% of 360,000 active; AID 504660; also: 0% is about no effect
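Tetracycline-induced HEK293 TREx D1 cells, force-coupled to calcium signalling, were dye-loaded with a no-wash calcium kit. Compound was pin-added after a 10 s baseline. Fluorescence was read kinetically at 1 cycle/s for 180 s, with calcium rises flagged as agonism.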
Glioma ERSR ind = induces the endoplasmic reticulum stress response in human glioma cells; Potency, µM, without a hit: at the top dose activation, most hits filed as activators; AID 602332; U87-MG GRP78 promoter luciferase reporter, 16 h; 0.02% of 420,000 active; active = well fitted activation curve with a large enough effect; inconclusive = small, poorly fitted or top-dose-only effect; inactive = no such curve, though single readings can be large or run the other way; also: potency is read from the fitted curve at half-maximal effect; series mostly up to about 76 µM; % of control where 0% means no effect; nearly all actives have a fitted effect of over 35% in size
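Stably transfected U87-MG human glioma cells carrying a GRP78-based luminescent sensor were seeded at 1000 cells/well, pin-dosed with compounds and incubated 16 h. Luciferase reagent was then added, and end-point luminescence was read after 10 min at room temperature.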
D1 antag = human D1 dopamine receptor antagonism | P21728 | HEK293 TREx D1 cells, calcium flux, dopamine EC80; hits give low values | activity change, negative = inhibition, % at 10 µM | 3.2% of 360,000 active | AID 504652; in the data active = activity change below about -30%; also: % is scaled to controls: 0 for no effect and ±100 for the full control effect
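HEK293 T-REx cells expressing inducible, force-coupled D1 receptor; no-wash Ca dye, 30–90 min RT. Cmpd → 180 s read at 1 Hz → EC80 DA → 180 s read.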
TRHR enhancer = allosteric enhancers of human TRH receptor; AID 493056; TRHR cells, fluo-8 calcium fluorescence, EC20 TRH enhancement; enhancement, % at 2 µM; 0.66% of 360,000 active; in the data active = enhancement above about 30%; also: 0% is about no effect
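TRHR-expressing cells loaded with fluo-8 calcium dye were read kinetically (ex 480/em 530) during compound addition, then stimulated with an EC20 of TRH (10 nM final). Enhancement of the Gq-mediated intracellular calcium response was scored.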
D1 PAM = enhances dopamine response at the human D1 receptor; 0.036% of 360,000 active; potentiation, % at 10 µM; HEK293 TREx D1 cells, calcium flux, dopamine EC20 potentiation; P21728; in the data active = potentiation above about 30%; also: 0% is about no effect
Starred values were filed as active, the others as inactive; ? = inconclusive; / = not tested or not shown. Most compounds without a hit are left out; they make up all but 4% or so of the library. Rule as the data show it, unless noted: active = activation above about 30%; inactive = the rest.

SMILES	TRHR agonist	D1 agonist	Glioma ERSR ind	D1 antag	TRHR enhancer	D1 PAM
COc1ccc(C(=O)NC(=S)Nc2ccc(CN3CCOCC3)cc2)cc1	1	5	3%	-1	1	-3
FC(F)Sc1ccc(NC(=S)N2CCN(c3ccccn3)CC2)cc1	0	11	-4%	-34*	-2	-6
COCCN(C(=S)Nc1ccccc1OC)C1CCN(C(C)=O)CC1	0	1	-4%	-35*	10	-5
Clc1ccc2oc(-c3cccnc3)nc2c1	-1	6	4%	-37*	-9	-2
O=c1oc2ccccc2c(NCc2ccccc2F)c1[N+](=O)[O-]	0	7	-4%	-1	1	-4
NC(=O)COc1ncn(-c2ccccc2)n1	0	2	-1%	9	8	-3
COc1ccccc1CNC(=O)CCS(=O)(=O)Cc1ccc(C)cc1	0	1	-1%	0	5	-8
Cc1ccc(NC(=O)c2ccc(CN3CCc4ccccc4C3)cc2)cc1	1	4	3%	-33*	2	-4
Cc1cc(C)n2nc(S(=O)(=O)N(C)c3ccccc3)nc2n1	1	1	-5%	16	-6	20
CCc1cccc(C)c1Nc1c(-c2ccc(N3CCOCC3)cc2)nc2ncccn12	10	32*	-3%	11	0	-1
COC(=O)N/N=C(\C)c1ccc(-n2ccnc2)cc1	0	3	7%	2	41*	0
CC(C)C[C@H]1CN=C(Nc2ccccc2)N1CCc1ccc(F)cc1	39*	234*	8%	-32*	-21	1
COc1cccc(N2CCN(C(=O)c3cccnc3)CC2)c1	-1	3	-3%	-39*	0	6
Cc1cc(C)n(-c2ccc(NC(=O)C3CCCCN3C(=O)c3ccoc3)cc2)n1 (configuration not stated)	0	7	-2%	7	2	0
Cc1ccc(C(=O)c2c[nH]c(C(=O)NCc3cccnc3)c2)cc1	-1	3	-1%	-49*	4	-10
COc1ccc(CSc2n[nH]c(=O)[nH]c2=O)cc1	/	/	-3%	/	/	/
COc1cccc(CNC(=O)c2ccc(Cl)c(NC3=NC4CS(=O)(=O)CC4S3)c2)c1 (configuration not stated)	0	1	0%	-90*	16	3
Cc1cc(C)nc(/N=C(\N)Nc2ccc(C)c([N+](=O)[O-])c2)n1	2	11	-3%	-19	-6	-11
Cc1cc(C)nc(/N=C(\N)Nc2cccc(OCc3ccccc3)c2)n1	25	66*	-1%	-55*	-20	-15
Cc1ccc(NC(=O)CN(C)CC(=O)Nc2ccc(N3CCOCC3)cc2)c([N+](=O)[O-])c1	0	0	-2%	-11	1	17
Cc1cccc(NC(=O)CSc2nnc(C3CC3)n2CC2CCCO2)c1C (configuration not stated)	0	3	1%	-1	-7	-2
Cc1nn(C)cc1C(C)Nc1nc2nonc2nc1N1CCCCC1 (configuration not stated)	-1	2	-7%	-4	33*	0
Cc1ccccc1NC(=O)Nc1cccs1	1	12	8%	-36*	0	-4
COc1cc(OC)c2ccc(=O)oc2c1C(CCN1CCN(c2ccccc2)CC1)c1ccc(N(C)C)cc1 (configuration not stated)	0	0	-3%	-74*	3	-13
Cn1cc(SCC(=O)Nc2ccc3c(c2)OCO3)c2ccccc21	-1	10	-2%	-35*	14	/
SMILES	TRHR agonist	D1 agonist	Glioma ERSR ind	D1 antag	TRHR enhancer	D1 PAM
COc1ccccc1NC(=O)C1CCCN(S(=O)(=O)c2ccc3[nH]c(=O)ccc3c2)C1 (configuration not stated)	0	3	-1%	6	-2	-2
COc1ccc(C(CC(=O)O)NC(=O)C2CCCCC2)cc1 (configuration not stated)	0	3	-5%	1	39*	-12
Nc1c(Cl)cc(-c2csc(NC(CO)c3nc4ccccc4n3CCOCCO)n2)cc1Cl (configuration not stated)	/	/	-3%	/	/	/
S=c1nc(C2CCCCC2)[nH][nH]1	0	1	0%	-50*	4	2
COc1ccc(F)c(CN(C)CC2CCCN(CCc3ccc(F)cc3)C2)c1 (configuration not stated)	0	3	-3%	-58*	0	-12
Cc1cc2oc(C(=O)N(Cc3ccc(N(C)C)cc3)Cc3ccco3)c(C)c2cc1Cl	0	-2	/	-5	-1	-1
Cc1c(C)n(Cc2ccc(F)cc2)c2ccc(C(=O)NCc3ccco3)cc12	0	6	1%	-75*	-6	-8
Cc1ccc(S[C@@H](CCN2CC[C@H](O)CCC2=O)c2ccccc2)cc1	0	0	-2%	-31*	-4	-3
CCCC1(c2ccccc2)NC(=O)N(CC(=O)Nc2cc(S(=O)(=O)N3CCOCC3)ccc2Cl)C1=O (configuration not stated)	1	7	1%	-30*	-11	-5
O=C1C2CCCN2C(c2ccc(F)c(F)c2)N1c1cccc(Cl)c1 (configuration not stated)	-1	-1	-2%	15	11	-2
Cc1[nH]c2ccccc2c1C(=O)C(=O)N1CC=C(c2ccccc2)CC1	0	24	-4%	-37*	-7	-2
Cc1cc(/C=N/NC(=O)C(O)(c2ccccc2)c2ccccc2)c(C)n1-c1cccc(C(=O)O)c1	0	2	2%	-31*	2	-5
CCOC(=O)C1=c2s/c(=C\c3cccnc3)c(=O)n2C(N)=C(C(=O)OC)C1c1cccnc1 (configuration not stated)	0	4	-4%	1	-6	-3
COCC1CCCN(Cc2cn(-c3ccccc3F)nc2-c2cc(C)sc2C)C1 (configuration not stated)	1	2	-1%	8	32*	1
C/C(CC1(O)C(=O)N(Cc2ccccc2)c2ccccc21)=N\O (configuration not stated)	-1	1	1%	-12	2	-7
CCN1CCN(S(=O)(=O)c2ccc(Cl)c(C(=O)Nc3ccc(OC(F)F)cc3)c2)CC1	-1	8	-4%	-33*	-4	-13
CC(C)OC(=O)CSc1nc2ncc(Cl)cc2[nH]1	-1	2	2%	-30*	0	-5
Oc1ccc(/C=N/n2c(C3CCCCC3)n[nH]c2=S)c(O)c1	0	5	-3%	-5	10	-7
COc1cc(NC(=O)CN2C(=O)NC(c3ccccc3)(c3ccccc3)C2=O)cc(OC)c1	2	9	-3%	-8	5	2
C=CCN1CN(Cc2ccco2)CNC1=S	1	3	-1%	-6	-2	2
Cc1onc(-c2ccccc2)c1C(=O)NC(=S)Nc1sc2c(c1C#N)CCC(C)C2 (configuration not stated)	0	3	0%	13	-2	-8
CC(=O)c1ccc(N2CCN(C(=O)Cn3c(=S)[nH]c4ncccc4c3=O)CC2)cc1	-2	-2	/	-7	-3	-5
Cc1ccc(C)c(OCCC(=O)OCC(=O)Nc2ccc(N3CCOCC3)cc2)c1	-1	9	4%	-53*	4	-5
Cn1nc(C(F)(F)F)c(-c2ccc(Br)cc2)c1NC(=O)c1ccco1	0	3	-6%	-2	-3	-8

Assay outcomes (PubChem BioAssay)
